MITF inh – human MITF inhibition, primary screen; O75030; AlphaScreen MITF homodimerization, bead proximity signal; inhibition, % at 2.6 µM; actives 0.91% (n = 650,000); in the data active means inhibition above about 50%;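 further: 0% = vehicle wells with protein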
TEAD-YAP block – TEAD-YAP interaction inhibition; HEK-TIYL cells, TEAD-Gal4/YAP UAS-luciferase luminescence; inhibition, % at 9.12 µM; actives 1.4% (n = 640,000); in the data active means inhibition above about 32%;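 further: 0% = median of test compound wells and 100% = reference inhibitor wells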
FBW7 act – human FBW7 E3 ligase activation, primary screen. AlphaScreen FBW7–phospho-cyclin E peptide binding, activator screen. AID 1259310. actives 0.13% (n = 650,000). Q969H0. normalized activity (activation), % at 26.1 µM; in the data active means normalized activity above about 1.9%;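 further: purified mutant Fbw7 with reduced substrate affinity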
GPR151 activ – activates the human receptor GPR151; Q8TDV0; PathHunter beta-arrestin GPR151 cells, luminescence; activation, % at 11.2 µM; actives 1% (n = 650,000); in the data active means activation above about 4.9%;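 further: 0% = median of compound wells and 100% = cells with positive control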
Target sequence (Q8TDV0 whole entry, looked up): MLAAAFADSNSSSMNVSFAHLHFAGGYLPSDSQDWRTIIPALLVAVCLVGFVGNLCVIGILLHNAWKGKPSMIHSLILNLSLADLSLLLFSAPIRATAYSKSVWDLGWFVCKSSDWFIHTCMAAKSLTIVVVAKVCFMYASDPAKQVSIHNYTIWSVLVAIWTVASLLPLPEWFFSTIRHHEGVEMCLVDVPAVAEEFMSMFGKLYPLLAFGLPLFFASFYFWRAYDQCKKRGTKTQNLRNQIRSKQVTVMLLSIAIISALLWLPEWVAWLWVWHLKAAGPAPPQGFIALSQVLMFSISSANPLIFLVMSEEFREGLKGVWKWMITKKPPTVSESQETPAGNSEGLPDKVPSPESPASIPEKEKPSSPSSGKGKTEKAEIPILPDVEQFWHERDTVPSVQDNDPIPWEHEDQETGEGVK
* hit, by the source's call; · = no result shown. An excerpt weighted towards active compounds, which were near 3.5% of everything screened.

SMILES | MITF inh | TEAD-YAP block | FBW7 act | GPR151 activ
COc1ccc(C2NCc3ccc4c(c3-n3cccc32)OCO4)cc1O (configuration not stated) | 5 | 56* | 0 | 1
Cc1ccc(C2=NCC(=O)Nc3c2oc2ccccc32)cc1 | 7 | 15 | 0 | 0
COc1ccc(N2C(=O)NC(=O)/C(=C/c3ccc(Br)o3)C2=O)cc1 | 73* | 3 | 0 | 3
C[C@]12CC[C@H](O)C[C@H]1CC[C@@H]1[C@@H]2CC[C@]2(C)[C@@H](C3=CC(=O)OC3)CC[C@]12O | 3 | · | 0 | 1
Cc1ccc(C2=CCN(CC(=O)NCc3ccco3)CC2)o1 | -11 | -8 | 0 | 1
C[C@@H]1O[C@@H](O[C@H]2C[C@@H](O)[C@]3(CO)[C@@H]4C(CC[C@]3(O)C2)[C@@]2(O)CC[C@H](C3COC(=O)C3)[C@@]2(C)C[C@H]4O)[C@H](O)[C@H](O)[C@H]1O (some centres not stated) | 5 | 94* | 1 | -1
CC[C@@]1(O)C[C@H](O[C@H]2C[C@H](N(C)C)[C@H](O)[C@H](C)O2)c2c(cc3c(c2O)C(=O)c2c(O)cccc2C3=O)[C@H]1C(=O)OC | 17 | 51* | 0 | 0
CC(=O)Oc1ccc(/C=C/c2cc(OC(C)=O)cc(OC(C)=O)c2)cc1 | 0 | 96* | 0 | -7
COCCN1C(=S)NC2c3cccc(OC)c3OC1(C)C2C(=O)OC (configuration not stated) | -7 | -8 | 0 | 2
CN(N=O)c1ccc(O)c(O)c1 | 77* | 2 | 0 | 1
CC(N)[C@H](O)c1ccc(O)c(O)c1 (some centres not stated) | 89* | -2 | 0 | 0
CC(C)N1CC=C(c2c[nH]c3ccccc23)CC1 | 4 | 37* | 0 | 0
CCOC(=O)C1=C(N)Oc2c(c(C)nn2-c2ccccc2)C12C(=O)Nc1ccc(CC)cc12 (configuration not stated) | 6 | 2 | 0 | 2
O=C1NC(=O)C(=Cc2ccc(Br)o2)C(=O)N1 | 63* | -1 | 0 | 2
COc1ccc(Cl)cc1-n1c(/C=C\c2ccc(F)c(F)c2)nc2ccccc2c1=O | 3 | -3 | 0 | -2
COC1CC(O[C@H]2CC[C@]3(C=O)C4CC[C@]5(C)C(C6=CC(=O)OC6)CC[C@]5(O)C4CC[C@]3(O)C2)OC(C)C1O (some centres not stated) | 12 | 101* | 0 | 0
NC(=O)CN1CCCC2(CCCCC2)C1 | -10 | -1 | 0 | 0
O=C(OCCN1CNC(=N[N+](=O)[O-])NC1)c1ccc([N+](=O)[O-])cc1 | -1 | -2 | 0 | 0
CC(C)[C@]12O[C@H]1[C@@H]1O[C@]13[C@]1(O[C@H]1C[C@H]1C4=C(CC[C@@]13C)C(=O)OC4)[C@@H]2O | 3 | 90* | 0 | 1
Cc1c2oc3c(C)ccc(C(=O)N[C@@H]4C(=O)N[C@H](C(C)C)C(=O)N5CCC[C@H]5C(=O)N(C)CC(=O)N(C)[C@@H](C(C)C)C(=O)O[C@@H]4C)c3nc-2c(C(=O)N[C@@H]2C(=O)N[C@H](C(C)C)C(=O)N3CC(=O)C[C@H]3C(=O)N(C)CC(=O)N(C)[C@@H](C(C)C)C(=O)O[C@@H]2C)c(N)c1=O | 4 | 95* | 0 | -1
CC(=O)O[C@@H]1C[C@@]2(C)[C@H](c3ccoc3)C[C@H]3O[C@]32[C@]2(C)C(=O)C(O)=C3C(C)(C)C(=O)C=C[C@]3(C)C12 (some centres not stated) | 9 | 72* | 0 | 3
O=c1c(O)c(-c2ccc(O)c(O)c2)oc2c(O)c(O)cc(O)c12 | 57* | -18 | 0 | 4
N#Cc1ccc(NC(=O)c2ccco2)cc1Cl | -1 | -27 | 0 | 0
Cc1cccc(NC(=O)c2c(O)c3ccccc3n(Cc3ccccc3)c2=O)n1 | 10 | 13 | 0 | 1
CCOC(=O)C1(C#N)CC2c3ccccc3C1c1ccccc12 (configuration not stated) | 15 | 7 | 2.0* | 2
SMILES | MITF inh | TEAD-YAP block | FBW7 act | GPR151 activ
Cc1cc(O)c(C(=O)Nc2ccccc2)c(=O)n1Cc1ccccn1 | 12 | 3 | 0 | 0
CC(C)(C)n1cc(C(=O)c2ccc3ccccc3c2O)cn1 | -9 | 50* | 0 | 0
CCOC(=O)C1=C(N)OC(C)=C(C(=O)OCCOC)C12C(=O)Nc1ccccc12 (configuration not stated) | 14 | -6 | 0 | 1
C[C@H]1CCC/C=C/[C@@H]2C[C@H](O)C[C@H]2[C@H](O)/C=C/C(=O)O1 | 11 | 68* | 0 | -3
COc1ccc(/C=C/c2nc3ccccc3c(=O)n2-c2ccc(C)c(C)c2)cc1 | 5 | 6 | 1 | -2
Cc1[nH]c2c(I)cccc2c1CCN | -5 | 24 | 0 | 1
CCC(N)C(=O)c1cccs1 (configuration not stated) | 3 | -1 | 0 | 0
Nc1nonc1-n1cc([N+](=O)[O-])nn1 | -12 | 3 | 0 | -1
CC(C)(C)n1nnnc1CN1CCC(n2nnc3ccccc32)CC1 | 1 | 9 | 0 | 1
CCOc1ccc(N2C(=O)/C(=C/c3cccs3)C(=O)NC2=S)cc1 | 11 | 9 | 0 | 2
C=C(C)[C@H]1Cc2c(ccc3c2O[C@@H]2COc4cc(OC)c(OC)cc4[C@@H]2C3=O)O1 | 22 | 70* | 0 | -1
CN(C)[C@@H]1C(=O)C(C(N)=O)=C(O)[C@@]2(O)C(=O)C3=C(O)c4c(O)ccc(Cl)c4[C@@](C)(O)[C@H]3C[C@@H]12 | -5 | -13 | 0 | -1
CCN(CC)c1ccc(CNC(C)C(O)c2ccccc2)cc1 (configuration not stated) | 3 | 53* | 0 | -1
O=C(c1ccc2c(c1)ncn2-c1ccc(OCc2ccccc2)cc1)N1CCC2(CC1)OCCO2 | -2 | 42* | 0 | 2
CCn1c(SCC(=O)N2c3ccc(C)cc3C3CN(C)CCC32)nc2c1c(=O)n(C)c(=O)n2C (configuration not stated) | -7 | -1 | 0 | 0
O=c1c2ccccc2nc(/C=C/c2ccc([N+](=O)[O-])cc2)n1-c1cc(Cl)ccc1Cl | 10 | 7 | 0 | 0
COc1ccc(N2C(=O)/C(=C\c3ccc(C)o3)C(=O)NC2=S)cc1 | -3 | -2 | 0 | -1
O=C1NC(=S)NC(=O)C1=Cc1cc2c(cc1[N+](=O)[O-])OCO2 | 86* | -1 | -1 | 0
CCn1nc(-c2ccccc2)nc2c(=O)n(C)c(=O)nc1-2 | 5 | -32 | -2 | -8
CO[C@H]1CN(c2ccc(C#CC3(O)CN4CCC3CC4)c(Cc3ccccc3)n2)C[C@H]1O (some centres not stated) | · | · | · | 0
CN1C(=O)NC(=O)/C(=C\c2cccc(Oc3ccccc3)c2)C1=O | 65* | 15 | 0 | -1
CN1CC=C(c2noc(CCC(=O)Nc3ccc(F)c(Cl)c3)n2)CC1 | 39 | -1 | 2.1* | -1
CC(C)C[C@@H]1NC(=O)[C@H]2CNCCN2C1=O | 7 | -6 | 0 | 0
N#Cc1c(/N=C/c2c(O)n(Cc3ccco3)c(=O)[nH]c2=O)sc2c1CCCC2 | 53* | -7 | -1 | 1
COc1cc(Br)c([N+](=O)[O-])cc1[N+](=O)[O-] | 37 | 43* | 0 | 0
O=C1[C@H]2CN(Cc3ccncc3)CCN2C(=O)[C@H]2CCCN12 | 17 | 1 | 0 | 1
O=Cc1cn(Cc2cccc([N+](=O)[O-])c2)c2ccccc12 | -4 | 48* | -1 | -1
C=CCN1C(=O)C2(C(C#N)=C(N)Oc3ccccc32)C(C(C)=O)=C1C (configuration not stated) | 18 | 6 | 1 | -1
COc1cc([N+](=O)[O-])c(Cl)cc1NC(=O)c1ccccc1I | 0 | 11 | 0 | 2
CCOC(=O)C1=C(N)OC(C)=C(C(=O)OC)C12C(=O)N(CC(=O)OC)c1ccccc12 (configuration not stated) | 1 | -8 | 0 | -1

Assay outcomes (PubChem BioAssay)
